The whole screen tested about 290,000 compounds, of which about 27,000 (9.3%) were called active. The entries come from a sample that favours actives as a whole. Unmarked numbers belong to inactive results. Cut-off read from the data, not from the text of the source: active = inhibition mostly above about 28% (no sharp cut-off); inactive = mostly below about 43%.

The nature of this assay: A qHTS for Small Molecule Inhibitors of Shiga Toxin. Note: 0% is about no effect. As to conditions: Vero cells, Shiga toxin protein synthesis inhibition reporter; at 38.7 µM, hits give high values. Background: qHTS replaces the single test concentration by a dilution series.
For the molecule `Cc1cc(NC(=O)[C@H](C)NC(=O)c2ccco2)ccc1Br`, the inhibition (as a rule, the change of the read-out against control, counted positive when it falls) is 4.7%.

With `Cc1ccc(Nc2nnc(SCC(=O)c3cc4ccccc4o3)s2)cc1C`, the inhibition was 19.8%.

`Cc1ccc(C(=O)NNc2ncnc3ccccc23)cc1`: the inhibition is 76.1% (active).

As to `N/C(=N\OC(=O)Nc1ccc(Cl)c(Cl)c1)c1ncc(C(F)(F)F)cc1Cl`, the inhibition is -18.1%.

With `O=C(Nc1cccnc1Cl)c1cc(-c2cccc(Cl)c2)on1`, the inhibition was -1.68%.

As for `Cc1ccc(NC(=O)c2oc(=O)c3ccccc3c2-c2ccccc2)c(C)c1`, the inhibition is -10.4%.

As to `Oc1ccc(/C=N/Nc2ccc(C(F)(F)F)cn2)cc1O`, the inhibition was 108% (active).

For the molecule `CC(Sc1nc(-c2ccccc2)cc(C(F)(F)F)n1)C(=O)Nc1ccc2c(c1)OCO2` (stereo not drawn), the inhibition is -14.3%.

For the molecule `O=C(NCc1ccccc1)C(c1ccccc1)N(C(=O)c1csnn1)c1ccc(F)cc1` (stereo not drawn), the inhibition is -3.73%.

Consider `Cc1c(C=O)c2ccccc2n1CCOc1ccccc1`, for which the inhibition is 31.9%.

Regarding `Cc1ccc(CN2CCN(/N=C/c3ccco3)CC2)c(C)c1`, the inhibition is 11.6%.

For the molecule `O=C(O)C1CC=CCC1C(=O)Nc1ccccc1C(=O)N1CCN(c2ccccc2)CC1` (stereo not drawn), the inhibition is -42.2%.

As to `COc1cccc(NC(=O)[C@H](Cc2c[nH]c3ccccc23)NC(=O)[C@@H]2Cc3ccccc3CN2)c1`, the inhibition was 9.71%.

Regarding `COc1ccc(OC)c(-c2csc(-c3cccs3)n2)c1`, the inhibition was 45.3% (active).

With `CN(C)S(=O)(=O)c1ccc2oc(SCC(=O)Nc3ccccc3F)nc2c1`, the inhibition is 113% (active).

For the molecule `CNC(=O)[C@]1(C(F)(F)F)C[C@H](CCc2ccccc2)CCCO1`, the inhibition was 32.4%.

Regarding `O=c1[nH]c(/C=C\c2cccc(C(F)(F)F)c2)nc(O)c1[N+](=O)[O-]`, the inhibition was -8.88%.

In the case of `C#CCSc1nnc(-c2sc3ccccc3c2Cl)o1`, the inhibition is 89.1% (active).

Regarding `Cc1ccc(OCC(=O)Nc2ccc3oc(=O)ccc3c2)cc1C`, the inhibition is -5.7%.

Regarding `O=C(Cc1cccs1)Nc1ccc([N+](=O)[O-])cc1`, the inhibition is -6.19%.

For `COc1ccc2[nH]c(C(=O)N/N=C/c3cc(OC)c(OC)c(OC)c3)cc2c1`, the inhibition is 8.34%.

For the molecule `Cc1ccc(C(=O)c2coc3ccc(O)c(CN(C)C)c23)cc1`, the inhibition is -0.742%.

Take `Cc1ccc(Nc2nc(Cl)c(C=O)s2)cc1`: the inhibition was 39.5% (active).

Consider `Cc1coc2c1c(C)cc1oc(=O)c(CC(=O)NCC(=O)N[C@H](C(=O)O)C(C)C)c(C)c12`, for which the inhibition is -15%.

As for `Cc1ccnc(NC(=O)c2ccco2)n1`, the inhibition is 24.9%.

Take `COc1ccc(C(=O)NCc2nnc(SCC(=O)NC3=NCCS3)n2C)cc1`: the inhibition was -9.89%.

As to `COc1ccc(/C=C/C(=O)Nc2ccc3c(c2)OCCO3)cc1OC`, the inhibition was 35.4%.

`CCOC(=O)c1cc(OC(=O)c2ccccc2Cl)n(-c2ccccc2)n1`: the inhibition was 35.8%.

For `O=C(N/N=C/c1cccc(OCc2ccccc2)c1)c1ccc(Br)o1`, the inhibition is 46.8% (active).

With `Cc1cc(C)c2nc3nc(C)cc(C)c3c(N)c2c1`, the inhibition is 32.6% (active).

For `COc1ccc(C)cc1S(=O)(=O)N1CCN(S(=O)(=O)c2cc(C(=O)O)ccc2C)CC1`, the inhibition was -1.74%.

For the molecule `c1ccc(CN=C2Nc3ccccc3CS2)nc1`, the inhibition was 59.8% (active).

With `COc1ccc(N2CCN(C(=O)CSc3ncnc4c3cnn4-c3ccc(OC)cc3)CC2)cc1`, the inhibition was -9.91%.

Consider `O=c1oc2cc(O)ccc2cc1-c1ccc(F)cc1`, for which the inhibition was 70% (active).

`Cc1ccc(F)cc1NC(=O)c1cccc(N(C)C)c1`: the inhibition is 116% (active).

With `O=C(Nc1ccnn1C1CCN(C/C=C/c2ccc(F)cc2)CC1)C1CCCC1`, the inhibition was 12%.

On to `COc1ccccc1CN(C)C(=O)c1cc2ccccc2o1`, for which the inhibition is 5.75%.

On to `CC(C)C(=O)OCC(=O)Nc1ccc2c(c1)CCC2`, for which the inhibition is 14.2%.

For the molecule `COc1ccc(N2CCN(C(=O)CCc3nc(-c4ccc(C)cc4)no3)CC2)cc1`, the inhibition was -8.71%.

For the molecule `O=S(=O)(NCC1CC1)c1ccc(F)c(Cl)c1`, the inhibition was 1.18%.

As for `Cc1ccc(CNC(=O)CCC(=O)N2CC(C)Sc3ccccc32)cc1` (stereo not drawn), the inhibition was 10.9%.

For the molecule `COc1ccc(N(CC(=O)N2CCCCCC2)S(=O)(=O)c2ccccc2)cc1`, the inhibition is 32.1%.

`CCOC(=O)C1C(c2ccc(Cl)cc2)NC(=S)NC1(O)C(F)(F)F` (stereo not drawn): the inhibition was -9.88%.

Turning to `COc1ccc(C2CC(c3cccs3)=NN2C(=O)CCC(=O)O)cc1OC` (stereo not drawn), the inhibition is -4.61%.

`C/C(=N\NC(=O)c1ccccc1C)c1ccc(N2CCOCC2)cc1`: the inhibition was 40.6%.

For `COc1ccccc1CNC(=O)c1ccc(N(C)S(=O)(=O)c2ccc(C)cc2)cc1`, the inhibition is 4.41%.

`CCOC(=O)COn1c(=O)c(-c2ccc(OCC)cc2)[n+]([O-])c2ccccc21`: the inhibition is 44.1%.

Take `Cc1nn2c(NCCN(C)C)c3c(nc2c1-c1ccccc1)CCC3`: the inhibition is -1.35%.

For the molecule `Cc1cccc(CSc2nnc(C)c(=O)n2N)c1`, the inhibition is -13%.

Consider `Cn1cccc1/C=N/NC(=O)CNc1cccc2ccccc12`, for which the inhibition was 6.61%.

Take `COc1ccc(S(=O)(=O)N2CCSCC2)cc1`: the inhibition was -9.94%.

Turning to `CCc1ccc(OCC(=O)OC(C)C(=O)NC2CC2)cc1` (stereo not drawn), the inhibition is -3.01%.

Regarding `CCC(C)c1ccc(NC(=S)N2CCCC2)cc1` (stereo not drawn), the inhibition is 68% (active).

As for `COC(=O)C(C)Oc1ccc2c(c1)O/C(=C\c1cccc(Br)c1)C2=O` (stereo not drawn), the inhibition is -4.67%.

With `O=C(Nc1cccc(F)c1)[C@@H]1CCCN1`, the inhibition was 3.23%.

Regarding `Cc1ccc(CC2CC(=O)N(c3ccc4c(c3)OCCO4)C2=O)cc1` (stereo not drawn), the inhibition is 51.2%.

Turning to `COc1ccccc1-n1c(SCC(=O)Nc2cccc(C(=O)O)c2)nnc1-c1ccccc1O`, the inhibition is 6.46%.

Turning to `COCn1c(C(O)c2ccccc2)cc2ccccc21` (stereo not drawn), the inhibition is -6.57%.

Consider `Cc1cccc(C(=O)NNC(=O)c2cccc([N+](=O)[O-])c2)c1`, for which the inhibition is 3.18%.

On to `COc1ccc(S(=O)(=O)N2CCOCC2)cc1C(=O)NC1CCCCC1`, for which the inhibition is -17%.

`Cc1cccc2c1N(CCOc1ccccc1)C(=O)C2=O`: the inhibition was -13.4%.

Take `Cc1ccc(CN2CCNC(=O)C2CC(=O)NCc2csc(C(C)C)n2)cc1` (stereo not drawn): the inhibition was -6.42%.

Regarding `CC(=O)Nc1cccc(-c2csc(Nc3cccc(C)n3)n2)c1`, the inhibition was 103% (active).

Values taken from PubChem BioAssay AID2315 (National Center for Advancing Translational Sciences (NCATS), 2010).
